Assay outcomes as filed in PubChem BioAssay.
The list is not random: actives were taken first. Their share in the collection is about 3%.
MITF TRPM1 inh = MITF TRPM1 promoter inhibition in SK-MEL-5 cells; 0.83% of 330,000 active; SK-MEL-5 TRPM1 promoter luciferase, 24 h; inhibition, % at 12.5 µM; AID 488899;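 active = mean inhibition across replicates of 60% or more, whatever share of single replicates reaches that level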
EBV LMP1 NFkB = inhibitors of Epstein-Barr LMP1-induced NF-kappaB reporter; inhibition, % at 12.5 µM; AID 504558; 0.69% of 350,000 active; LMP1-induced NF-kappaB luciferase reporter cells, luminescence; in the data active = inhibition above about 41%;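 also: 0% = neutral control wells and 100% = reference inhibitor control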
Peg3 prom inh = reduces Peg3 promoter-driven luciferase expression in HeLa. 1.7% of 360,000 active. HeLa PEG-Prom luciferase reporter, luminescence, overnight. AID 588405. inhibition, % at 20 µM;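 active = inhibition of at least 50% at 20 µM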
HIF-2a block = HIF-2a inhibition | 0.72% of 360,000 active | 786-0 RCC cells HIF-2a reporter, luciferase luminescence, overnight | inhibition, % at 18.8 µM | AID 624352;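 active = inhibition of the luminescence signal of 40% or more relative to plate controls, in a single-dose primary screen at 18.75 µM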
KKLEB tox = CF airway cell cytotoxicity counter-screen; KKLEB CF airway cells viability, ATPlite luminescence, overnight; active compounds read low; cells stimulated with P. aeruginosa culture filtrate; activity change (cytotoxicity), % at 5 µM; 0.36% of 360,000 active; AID 602141;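 active = corrected activity change at or below -50% at 5 µM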
CF NFkB inh = inhibitors of cystic fibrosis induced NF-kB. KKLEB NF-kB-GFP reporter, PAF-induced, GFP fluorescence overnight. inhibition, % at 5 µM. 0.86% of 360,000 active. AID 588850;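 active = at least 50% inhibition at 5 µM, scaled per plate between neutral and stimulator controls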;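 also: PAF is a Pseudomonas aeruginosa culture filtrate used as stimulus; plate controls were PAF-stimulated DMSO wells for no effect and unstimulated DMSO wells for full effect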
Mdm2 MdmX conf = confirmation of inhibitors of human Mdm2/MdmX interaction, set 2 | AID 504601 | SaOS-2 split-luciferase Mdm2/MdmX complementation, luminescence | shares compounds with HIF-2a block | 99% of 740 active | inhibition, % at 8 µM;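 active = mean inhibition of the luminescence signal across two replicates at or above 26 percent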
Target sequence (O15151 whole entry, looked up): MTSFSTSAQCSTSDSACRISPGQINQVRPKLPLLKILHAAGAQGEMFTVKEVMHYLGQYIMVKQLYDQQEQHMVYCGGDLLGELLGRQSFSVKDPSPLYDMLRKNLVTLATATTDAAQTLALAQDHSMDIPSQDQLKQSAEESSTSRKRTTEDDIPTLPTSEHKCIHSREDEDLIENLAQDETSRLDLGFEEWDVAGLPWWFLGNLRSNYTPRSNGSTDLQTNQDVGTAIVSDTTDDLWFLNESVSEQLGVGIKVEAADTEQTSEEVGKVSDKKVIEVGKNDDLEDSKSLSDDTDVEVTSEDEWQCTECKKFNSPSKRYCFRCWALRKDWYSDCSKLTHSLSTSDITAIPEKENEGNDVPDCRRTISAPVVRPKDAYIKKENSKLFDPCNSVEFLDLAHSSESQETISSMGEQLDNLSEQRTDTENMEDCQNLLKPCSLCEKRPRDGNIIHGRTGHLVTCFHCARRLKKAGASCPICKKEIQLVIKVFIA
Target sequence (Q00987 whole entry, looked up): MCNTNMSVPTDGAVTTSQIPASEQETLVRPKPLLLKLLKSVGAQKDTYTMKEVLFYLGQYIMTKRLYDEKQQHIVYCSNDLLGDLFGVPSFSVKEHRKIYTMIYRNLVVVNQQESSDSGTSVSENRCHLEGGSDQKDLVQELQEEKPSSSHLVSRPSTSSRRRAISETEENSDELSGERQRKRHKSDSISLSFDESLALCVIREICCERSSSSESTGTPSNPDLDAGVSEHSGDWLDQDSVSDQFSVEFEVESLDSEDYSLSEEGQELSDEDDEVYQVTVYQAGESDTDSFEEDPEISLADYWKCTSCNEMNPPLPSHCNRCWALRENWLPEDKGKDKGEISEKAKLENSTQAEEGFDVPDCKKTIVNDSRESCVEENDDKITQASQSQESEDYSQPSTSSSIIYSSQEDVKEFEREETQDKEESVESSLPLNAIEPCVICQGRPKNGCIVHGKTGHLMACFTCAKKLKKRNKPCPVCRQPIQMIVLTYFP
HIF-2a conf = confirmation of HIF-2a inhibitors. shares compounds with HIF-2a block. 786-0 RCC cells, HIF-2a luciferase reporter luminescence, overnight. inhibition, % at 18.8 µM. 56% of 1,800 active. AID 651580;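 active = mean inhibition across four replicates of at least 40 percent at the single tested concentration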
HIF-1a cs = HIF-1a inhibition counter-screen for HIF-2a hits | shares compounds with HIF-2a block | MiaPaCa-2 HIF-1a luciferase reporter, desferoxamine, overnight | 72% of 1,800 active | AID 651589 | inhibition, % at 18.8 µM;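 active = mean inhibition of the reporter signal across four replicates at the single tested dose of 50% or more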
* hit, by the source's call.

For CC1CCCCN1Cc1c[nH]c2ccccc12 (stereo not given) the results were MITF TRPM1 inh 18, EBV LMP1 NFkB 1, Peg3 prom inh -22, HIF-2a block 21, KKLEB tox 10 and CF NFkB inh -28.
Screening CN(C)c1ccc(/C=C/[N+](=O)[O-])cc1 returned MITF TRPM1 inh 6, EBV LMP1 NFkB -2, Peg3 prom inh -17, HIF-2a block 11, KKLEB tox 0 and CF NFkB inh 4.
`CC1CCOC(=O)C=CC=CC(=O)OC2CC3OC4C5OC5(C)C(O)CC4(COC(=O)C1O)C2(C)C31CO1` (stereo not given) gave MITF TRPM1 inh 80*, EBV LMP1 NFkB 87*, Peg3 prom inh 99*, HIF-2a block 67*, KKLEB tox -9, CF NFkB inh 90*, HIF-2a conf 56* and HIF-1a cs 103*.
Screening COC(=O)C1=C(c2c(C)noc2C)C[C@@H]2CC[C@H]1N2C(=O)NCCOc1ccccc1 returned MITF TRPM1 inh -8, EBV LMP1 NFkB -12, Peg3 prom inh -1, HIF-2a block 9, KKLEB tox -7 and CF NFkB inh 5.
For O=C(Nc1ccc(OC(=O)N2CCCCC2)cc1)N1CCOCC1 the results were MITF TRPM1 inh 66*, EBV LMP1 NFkB 30, Peg3 prom inh 16, HIF-2a block 72*, KKLEB tox 7, CF NFkB inh 15, HIF-2a conf 76* and HIF-1a cs 51*.
`CC1=C(C)CC2(C(=O)NC(=S)NC2=O)C(C)C1` (stereo not given) gave MITF TRPM1 inh -7, EBV LMP1 NFkB -9, Peg3 prom inh -11, HIF-2a block 13, KKLEB tox -7 and CF NFkB inh 8.
For COc1ccc(/C=C2\C(=O)NC(=S)N(C)C2=O)cc1C the results were MITF TRPM1 inh 16, EBV LMP1 NFkB 3, Peg3 prom inh 14, HIF-2a block 19, KKLEB tox 0 and CF NFkB inh 0.
`COC(=O)c1cn(C(=O)c2cccc3ccccc23)c2ccccc12` gave MITF TRPM1 inh 20, EBV LMP1 NFkB 6, Peg3 prom inh 25, HIF-2a block 19, KKLEB tox -10 and CF NFkB inh 13.
Screening CCOC(=O)[C@]12Cc3ccc(C)cc3[C@H]1N(C1CCCCC1)C(=O)c1ccccc12 returned HIF-2a block 81*, HIF-2a conf 96* and HIF-1a cs 98*.
O=c1[nH]c2ccccc2n1C1CCN(C(CCc2ccccc2)c2nnnn2Cc2ccccc2)CC1 (stereo not given) was read as Peg3 prom inh 97*, HIF-2a block 67*, KKLEB tox -82*, CF NFkB inh 84*, HIF-2a conf -20 and HIF-1a cs 105*.
Screening COC(=O)C1=C(c2ccc(C(C)=O)cc2)C[C@@H]2CC[C@H]1N2C(=O)NCc1ccc(F)cc1 returned MITF TRPM1 inh -13, EBV LMP1 NFkB 5, Peg3 prom inh 6, HIF-2a block 8, KKLEB tox -9 and CF NFkB inh -12.
Cc1ccc(S(=O)(=O)N(C)N=O)cc1 was read as MITF TRPM1 inh -3, EBV LMP1 NFkB 1, Peg3 prom inh 8, HIF-2a block 6, KKLEB tox 0 and CF NFkB inh -18.
C=C1C(=O)OC2CC(C)C3C=CC(=O)C3(C)C(O)C12 (stereo not given) was read as MITF TRPM1 inh 100*, EBV LMP1 NFkB 93*, Peg3 prom inh 106*, HIF-2a block 86*, KKLEB tox -62*, CF NFkB inh 96*, HIF-2a conf 94* and HIF-1a cs 100*.
CCC(C)(O)C(=O)OC1C(=O)OC2CC3C(C)=CC(O)C(O)C3(C)C3C4(O)OCC23C1C(C)C4O (stereo not given) was read as Peg3 prom inh 95*, HIF-2a block 46*, KKLEB tox 5, CF NFkB inh 35, HIF-2a conf 45* and HIF-1a cs 102*.
Screening CC1=CC2OC3CC4OC(=O)C=CC=CC(=O)OCCC(C)C(O)C(=O)OCC2(CC1)C4(C)C31CO1 (stereo not given) returned MITF TRPM1 inh 104*, EBV LMP1 NFkB 82*, Peg3 prom inh 97*, HIF-2a block 75*, KKLEB tox -20, CF NFkB inh 90*, HIF-2a conf 71* and HIF-1a cs 103*.
